A short description of assay [1]: inhibitors of TNFa-induced NFkB p65 translocation, primary screen, imaging, HUVEC, MLSMR starter and 10KST1 sets (AID 438;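 active means inhibition above 20% together with a positive visual image hit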;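 further: compound added about 3h40 before a 20 min TNFalpha stimulation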;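 on inhibition: signal is the nuclear over cytoplasmic p65 intensity ratio per well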). Particulars: HUVEC TNFa-induced p65 nuclear translocation; cell count: measured here: nuclei count (cytotoxicity indicator), at 2.08 µM; inhibition: at 2 µM, stronger effect = higher value, 0% TNFa-plus-vehicle, 100% no-TNFa wells.
A short description of assay [2]: inhibitors of E-selectin induction by TNFa, primary screen, imaging, HUVEC, immunofluorescence, MLSMR starter and 10KST1 sets (AID 487;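 active means visually confirmed hit in the image check and inhibition above 20%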;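 on inhibition: signal is fraction of cell area covered by stained E-selectin grains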;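 on nuclei count: 100% = median nuclei count of all wells on the same plate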). As to conditions: HUVEC TNFalpha-induced E-selectin immunofluorescence imaging, at 2 µM; inhibition: stronger effect = higher value; nuclei count: measured here: cell number, toxicity.
A short description of assay [3]: DUSP6 inhibitors restoring Erk phosphorylation by chemical complementation, primary imaging in DUSP6-transfected HeLa (AID 609;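 active means compounds giving at least 50% inhibition in the cell-based MKP-3 phosphatase rescue imaging test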;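 on inhibition: phospho-Erk level distribution per well compared with pooled transfected vehicle control wells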). As to conditions: HeLa MKP-3 transfected, phospho-Erk imaging KS statistic, at 10 µM, cells stimulated with TPA for 15 min.
Assay [4] deals with Dual specificity protein phosphatase 6 (Homo sapiens) (UniProt Q16828). The assay is described as above. Particulars: HeLa MKP-3 transfected, phospho-Erk imaging KS statistic; at 10 µM; stronger effect = higher value; cells stimulated with TPA for 15 min.
Dual specificity protein phosphatase 6 (Homo sapiens), sequence (Q16828 whole entry, looked up): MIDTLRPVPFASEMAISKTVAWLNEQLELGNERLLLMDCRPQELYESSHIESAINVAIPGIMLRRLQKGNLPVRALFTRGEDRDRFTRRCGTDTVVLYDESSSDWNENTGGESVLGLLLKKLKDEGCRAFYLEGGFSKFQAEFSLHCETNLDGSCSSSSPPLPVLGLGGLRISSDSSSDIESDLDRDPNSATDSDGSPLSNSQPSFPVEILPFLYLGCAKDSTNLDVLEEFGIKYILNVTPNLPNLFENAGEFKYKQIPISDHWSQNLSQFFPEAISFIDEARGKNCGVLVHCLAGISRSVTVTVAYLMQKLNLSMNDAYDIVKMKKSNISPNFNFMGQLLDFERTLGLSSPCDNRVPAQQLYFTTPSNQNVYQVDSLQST
Assay [5] deals with Voltage-gated potassium channel subunit beta-2 (Rattus norvegicus) (UniProt P62483). In words: KvBeta enzyme negative modulators, primary screen, biochemical, NADPH fluorescence (AID 622;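 active means fluorescence slope higher than the sample average by over 3 SD, cut at about -0.22 in these data, passing the limit was not always enough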;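 further: slope of raw intensity against log time taken from 70 to 1610 s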). Particulars: recombinant KvBeta, 4-cyanobenzaldehyde reduction, at 10 µM, stronger effect = higher value.
Voltage-gated potassium channel subunit beta-2 (Rattus norvegicus), sequence (P62483 whole entry, looked up): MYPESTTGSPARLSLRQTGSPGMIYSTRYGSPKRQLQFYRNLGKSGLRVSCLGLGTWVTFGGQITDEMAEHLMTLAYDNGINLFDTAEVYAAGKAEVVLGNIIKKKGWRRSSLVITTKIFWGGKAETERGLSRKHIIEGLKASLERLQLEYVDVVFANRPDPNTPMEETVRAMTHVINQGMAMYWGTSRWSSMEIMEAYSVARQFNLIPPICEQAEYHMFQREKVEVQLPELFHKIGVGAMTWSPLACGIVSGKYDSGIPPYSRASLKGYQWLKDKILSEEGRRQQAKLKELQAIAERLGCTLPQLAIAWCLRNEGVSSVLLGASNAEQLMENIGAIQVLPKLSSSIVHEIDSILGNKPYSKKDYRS
For assay [6] the target is unchanged. Put plainly: KvBeta positive modulators, primary screen, biochemical, NADPH fluorescence (AID 623;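 active means NADPH fluorescence slope more negative than the mean of all samples by about 3 SD, 99.7% confidence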;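 further: fluorescence intensity change per second fitted from 20 to 320 s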). As to conditions: Recombinant KvBeta, NADPH fluorescence decrease slope, 10 min; at 10 µM; stronger effect = lower value.
Assay [7] deals with Alpha-2C adrenergic receptor (Homo sapiens) (UniProt P18825). Put plainly: modulators of alpha2C/GIRK thallium flux, primary screen, cell-based, HEK293 alpha2C/GIRK1/2 (AID 624;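 active means fluorescence slope after compound addition differing from the mean of all screened samples at 99.7% confidence, in either direction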;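 further: slope of fluorescence ratio to pre-addition baseline per second over 15 to 24 s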). As to conditions: thallium flux BTC fluorescence, at 10 µM, actives lie on both sides.
Alpha-2C adrenergic receptor (Homo sapiens), sequence (P18825 whole entry, looked up): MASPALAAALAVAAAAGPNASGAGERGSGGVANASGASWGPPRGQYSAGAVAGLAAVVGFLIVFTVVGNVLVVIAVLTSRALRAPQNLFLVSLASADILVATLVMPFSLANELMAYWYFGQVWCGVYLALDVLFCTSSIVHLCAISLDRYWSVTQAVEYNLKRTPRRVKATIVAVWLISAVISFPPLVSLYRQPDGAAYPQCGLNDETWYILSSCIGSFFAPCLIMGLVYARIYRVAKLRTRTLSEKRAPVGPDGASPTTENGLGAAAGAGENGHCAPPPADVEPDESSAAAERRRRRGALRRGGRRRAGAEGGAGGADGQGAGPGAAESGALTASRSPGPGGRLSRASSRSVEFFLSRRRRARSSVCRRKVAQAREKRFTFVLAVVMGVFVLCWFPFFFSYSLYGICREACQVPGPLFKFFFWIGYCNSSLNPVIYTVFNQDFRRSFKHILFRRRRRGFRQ
A short description of assay [8]: inhibitors of Sendai virus-induced IRF3 signaling, primary screen, TLR/RLR signaling modifier project, cell-based, Sendai virus stimulus, luciferase, 10K MLSCN set (AID 602276;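 active means inhibition at or above 50% at 10 µM; inactive means inhibition below 50%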;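 further: firefly luciferase from ISG56 promoter only with Renilla not read in this screen; 0% = Sendai virus plus DMSO and 100% = medium plus DMSO without virus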). Particulars: HEK293 RL24 IRF3 luciferase reporter, at 10 µM, stronger effect = higher value. (In general: A reporter such as luciferase makes a cellular process visible.)
The nature of assay [9]: inhibitors of poly I:C-induced TLR3 signaling, primary screen, cell-based, poly I:C stimulus, luciferase, 10K MLSCN set (AID 602277). Particulars: HEK293-TLR3 RL24 IRF3 luciferase reporter, at 10 µM, stronger effect = higher value.
The nature of assay [10]: inhibitors of mutant huntingtin aggregation, primary screen, imaging, exon1htt(103Q)mCFP cells, high-content imaging (AID 483;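 active means visual image review flags a hit and inhibition of aggregation exceeds 20%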;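 further: compound exposure lasted 3 days before fixation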;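 on nuclei count: percent of the per-plate median nuclei count of sample wells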). Particulars: exon1htt(103Q)mCFP cell line, aggregate imaging, at 2 µM; inhibition of aggregation: stronger effect = higher value; nuclei count: measured here: cell count, toxicity.
Assay [11] concerns the target Muscarinic acetylcholine receptor M4 (Homo sapiens) (UniProt P08173). Put plainly: compounds altering M4/GIRK thallium flux, either direction, primary screen, M4 allosteric agonist project, cell-based, HEK293 M4/GIRK, BTC-AM (AID 625;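 active means fluorescence slope after compound addition differing from the mean of all tested samples at 99.7% confidence, mostly higher but some lower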;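 further: thallium influx through GIRK channels coupled to M4 in HEK293 cells with BTC-AM dye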). Particulars: at 10 µM, actives lie on both sides.

The source made the active and inactive calls.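 How the source made its calls, unless noted: active means inhibition of the reporter signal at or above 50%; inactive means inhibition below 50%.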

Muscarinic acetylcholine receptor M4 (Homo sapiens), sequence (P08173 whole entry, looked up): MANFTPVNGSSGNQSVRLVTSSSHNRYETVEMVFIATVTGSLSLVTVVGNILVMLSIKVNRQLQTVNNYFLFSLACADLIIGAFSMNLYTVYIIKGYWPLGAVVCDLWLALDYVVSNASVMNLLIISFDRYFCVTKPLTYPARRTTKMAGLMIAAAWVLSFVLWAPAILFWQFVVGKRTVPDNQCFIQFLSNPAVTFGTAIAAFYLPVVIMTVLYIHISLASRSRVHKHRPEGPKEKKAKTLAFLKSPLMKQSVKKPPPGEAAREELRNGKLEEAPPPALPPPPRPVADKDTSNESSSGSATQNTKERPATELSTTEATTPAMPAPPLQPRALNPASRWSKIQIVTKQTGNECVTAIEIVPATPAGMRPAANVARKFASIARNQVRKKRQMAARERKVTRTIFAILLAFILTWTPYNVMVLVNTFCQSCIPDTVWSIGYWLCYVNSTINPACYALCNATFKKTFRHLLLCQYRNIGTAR

Usually inhibition stands for the relative decrease from the control value, in per cent. With `CCCCc1oc2ccccc2c1C(=O)c1cc(I)c(OCCN(CC)CC)c(I)c1`, the cell count in assay [1] came to 651. Also, the inhibition in [1] is -9% (inactive); in assay [2] it was -235% (inactive); in assay [4], 5.42% (inactive); in [8], 9.88% (inactive); in assay [9], 43.5% (inactive). The nuclei count in [2] came out at 136%. The z-score in assay [3] (measured here: cell density z-score) was 0.542; in assay [3] (measured here: nuclear c-Myc green intensity z-score), -0.674; in [3] (measured here: nuclear pErk red intensity z-score, stronger effect = higher value) it was 0.954. For the same compound, in assay [5], the fluorescence slope was -0.467 (inactive). In addition, the NADPH fluorescence slope in assay [6] is -4.3e-05 (inactive). The slope in assay [7] was 0.00817 (inactive).
As to `O=C(NC1CC2CCC1C2)c1ccc(CN2CCOCC2)cc1` (centres undefined), in assay [1], the cell count turned out to be 362. In addition, the inhibition is 6.1% (inactive) in [1], -7.2% (inactive) in assay [2], -25.1% (inactive) in [8] and -53.4% (inactive) in [9]. For the same compound, the inhibition of aggregation in [10] was 4.3% (inactive). For the same compound, the nuclei count in assay [10] is 91.8%; in assay [2] it was 99.5%. In addition, the fluorescence slope in assay [5] is -0.466 (inactive); in assay [11], 0.0046 (inactive). In addition, the NADPH fluorescence slope in assay [6] is -5.1e-05 (inactive).
In the case of `COc1ccc(CCNC(=O)c2cc(-c3cc(C)c(C)cc3O)n[nH]2)cc1OC`, in assay [1], the cell count came out at 434. The inhibition in assay [1] is 2.8% (inactive); in [2], -83.7% (inactive); in assay [8] it was 9.16% (inactive); in assay [9] it was 9.05% (inactive). Moreover, the inhibition of aggregation in [10] is 8.6% (inactive). For the same compound, the nuclei count is 88.9% in assay [10] and 145% in assay [2]. The fluorescence slope in assay [5] is -0.444 (inactive); in assay [11], 0.00555 (inactive). In assay [6], the NADPH fluorescence slope is -0.000364 (inactive).
`CC(C)(C)c1cc(C(=O)O)nn1-c1ccccc1`: the cell count in assay [1] amounted to 446. Also, the results for the inhibition in assay [1], in assay [8] and in assay [9] were 2.5% (inactive), 15.1% (inactive) and 24.6% (inactive), respectively. The inhibition of aggregation in assay [10] was 2.7% (inactive). The figures for the nuclei count in assay [10] and in assay [2] were 94.2% and 130%, respectively. The fluorescence slope in assay [5] is -0.482 (inactive); in assay [11], 0.00539 (inactive). In addition, the NADPH fluorescence slope in assay [6] was -3.8e-05 (inactive).
Turning to `COC(=O)Nc1ccc(C)cc1NC(=O)OC`, in assay [1], the cell count came to 624. The inhibition in assay [1] is -20.8% (inactive); in assay [2], 16% (inactive); in assay [8], -9.05% (inactive); in assay [9], -6.68% (inactive). For the same compound, the inhibition of aggregation in assay [10] was -13.1% (inactive). The figures for the nuclei count in assay [10] and in assay [2] were 98.6% and 86.5%, respectively. For the same compound, the fluorescence slope in assay [5] was -0.574 (inactive); in assay [11], 0.00692 (inactive). The NADPH fluorescence slope in [6] was 2.5e-05 (inactive).
As to `COC(=O)c1c(C(=O)OC)n(CCCN)c2ccc(C)cc12`, in [1], the cell count is 434. Moreover, the inhibition was 10.9% (inactive) in assay [1], 20.6% (inactive) in [8] and 34% (inactive) in [9]. Further, in assay [10], the inhibition of aggregation was 1.8% (inactive). Besides, the results for the nuclei count in assay [10] and in assay [2] were 100% and 152%, respectively. For the same compound, the results for the fluorescence slope in assay [5] and in assay [11] were -0.495 (inactive) and 0.00606 (inactive), respectively. The NADPH fluorescence slope in [6] is -7.5e-06 (inactive).
Consider `COc1ccc(N2CCN(c3oc(COc4ccccc4)nc3C#N)CC2)cc1`, for which, in [1], the cell count came to 449. Moreover, the inhibition in [1] is 9.4% (inactive); in [8], 10.1% (inactive); in [9], 3.38% (inactive). In addition, the inhibition of aggregation in assay [10] is -7.4% (inactive). The nuclei count in [10] is 102%; in [2], 155%. Moreover, the results for the fluorescence slope in assay [5] and in [11] were -0.602 (inactive) and 0.00622 (inactive), respectively. Further, the NADPH fluorescence slope in assay [6] was -9.8e-06 (inactive).
With `Cc1nnc(SCCn2c(N3CC(C)CC(C)C3)nc3c2c(=O)n(C)c(=O)n3C)s1` (centres undefined), the cell count in assay [1] is 207. In addition, the inhibition in [1] was 3.4% (inactive); in assay [2] it was 60.7% (active); in assay [8], 15.7% (inactive); in assay [9], 21.2% (inactive). Besides, the inhibition of aggregation in [10] is 10.1% (inactive). In addition, the nuclei count in assay [10] came out at 84.9%; in [2], 81.2%. Also, the fluorescence slope in assay [5] is -0.598 (inactive); in [11] it was 0.00478 (inactive). For the same compound, the NADPH fluorescence slope in assay [6] is -2.7e-05 (inactive).
As to `CCCn1c(=N)n(CC(=O)c2cccs2)c2ccccc21`, the cell count in assay [1] is 427. In addition, the inhibition in assay [1] is 3.8% (inactive); in assay [2], -47% (inactive); in assay [8], 2.39% (inactive); in assay [9], 3.66% (inactive). Also, in assay [10], the inhibition of aggregation was -0.8% (inactive). In addition, the nuclei count in assay [10] was determined as 87.6%; in [2] it was 114%. The fluorescence slope in assay [5] is -0.552 (inactive); in [11], 0.00423 (inactive). In addition, in assay [6], the NADPH fluorescence slope was -2.9e-05 (inactive).
On to `O=C(CSc1nnc(Cn2cnc3ccccc32)o1)c1ccccc1`, for which, in assay [1], the cell count is 672. The inhibition in assay [1] was 3% (inactive); in assay [2], 82.5% (inactive); in [8], 7.52% (inactive); in assay [9], -3.02% (inactive). Besides, the inhibition of aggregation in assay [10] is -1.5% (inactive). Also, the nuclei count in assay [10] was determined as 92.9%; in assay [2] it was 52%. The fluorescence slope in assay [5] is -0.464 (inactive); in [11], 0.00662 (inactive). In assay [6], the NADPH fluorescence slope is -3.7e-05 (inactive).

(Values after PubChem BioAssay.)
